Compound activity (PubChem)
This is a sample that favours compounds with a hit; in the whole collection about 19% have one here.
ELG1 DNA repair = qHTS screen for small molecules that inhibit ELG1-dependent DNA repair in human embryonic kidney (HEK293T) cells expressing luciferase-tagged ELG1; HEK293T ELG1-luciferase reporter, luminescence, 16 h; DNA damage induced by 5-fluorouridine; AID 504467, 2011; Potency, µM (series often up to 46.1 µM), for inactives: at the top dose activity change, negative = inhibition, actives largely listed as inhibitors; hit rate 2.3% among 330,000; further: potency means the concentration at half of the fitted maximal effect; nearly all actives have a fitted effect of over 55% in size
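Overnight (16 hr) co-exposure of 2,000 cells/well to 5-fluorouridine and compound at 37 °C preceded detection. Luciferase was quantified via ONE-Glo luminescence; loss of signal denotes inhibition.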
DT40 TDP1 CPT = qHTS for Inhibitors of human tyrosyl-DNA phosphodiesterase 1 (TDP1): qHTS in cells in presence of CPT; Potency, µM (highest dose often 46.2 µM), for the others: at the top dose activity change, negative = growth inhibition, hits mostly inhibitors; hit rate 12% among 420,000; chicken DT40 Tdp1-/-;hTDP1 cells + 20 nM CPT, ATP luminescence, 48 h; AID 686979, 2013; further: potency means the concentration at half of the fitted maximal effect; nearly all actives have a fitted effect of over 55% in size
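Cell growth measured by CellTiter-Glo luminescence after a minimum 48 h, 37 C compound exposure with 20 nM CPT in Tdp1-knockout DT40 cells stably expressing hTDP1, seeded 400/well; qHTS titration format.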
TDP1 cell noCPT = qHTS for Inhibitors of human tyrosyl-DNA phosphodiesterase 1 (TDP1): qHTS in cells in absence of CPT | DT40 Tdp1-/- hTDP1 cells, no CPT, ATP luminescence, 48 h | Potency, µM (titrated, usually from 46.2 µM), without a hit: at the highest dose activity change, negative = growth inhibition, usual class: inhibitors | hit rate 15% among 420,000 | AID 686978, 2013; further: potency means the concentration at half of the fitted maximal effect; nearly all actives have a fitted effect of over 55% in size
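Luminescent ATP content (CellTiter-Glo) served as the growth readout. Knockout chicken DT40 cells expressing human TDP1 were exposed to compounds without camptothecin for a minimum 48 hr at 37 °C.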
HT1080 IDH1KD tx = qHTS for induction of synthetic lethality in tumor cells producing 2HG: qHTS for the HT-1080-IDH1KD cell line; HT-1080 IDH1 knockdown viability, ATP luminescence, 48 h; Potency, µM (highest dose often 46.1 µM), without a hit: top-dose activity, negative = toxicity, usual class: cytotoxic; hit rate 2% among 360,000; AID 686971, 2013;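 further: potency means the concentration at half of the fitted maximal effect; 0% = DMSO wells and -100% = cell-free medium wells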
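CellTiter-Glo luminescence after 48 h compound exposure at 37 degrees C of IDH1-knockdown HT-1080 cells in 5% FBS RPMI. %Activity scaled between DMSO wells and cell-free media wells, with curves fitted and assigned curve classes.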
IL1B secr inh = qHTS for Inhibitors of Inflammasome Signaling: IL-1-beta AlphaLISA Primary Screen. hit rate 4.7% among 360,000. activity change, % at 57.5 µM. THP-1 LPS/ATP IL-1B secretion, AlphaLISA, 16 h; active compounds read low. AID 743279, 2014; in the data active means activity change below about -50%; inconclusive means mostly about -30% to -49%
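Secreted IL-1B measured by AlphaLISA bead assay after 16 h compound exposure of THP-1 cells; compounds (final up to 57.5 uM) added 1 h before LPS (250 ng/mL) and ATP (1.25 mM) stimulation; lower signal means less secretion.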
HT1080-NT tox = qHTS for induction of synthetic lethality in tumor cells producing 2HG: qHTS for the HT-1080-NT fibrosarcoma cell line | HT-1080-NT fibrosarcoma viability, CellTiter-Glo ATP luminescence, 48 h | Potency, µM (series often up to 46.1 µM), without a hit: at the top dose activity, negative = less viability, usual class: cytotoxic | hit rate 1.6% among 360,000 | AID 686970, 2013;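 further: NT is the 2HG producing partner of a matched IDH1 knockdown line; potency means the concentration at half of the fitted maximal effect; 0% = DMSO-treated cells and -100% = media-only wells without cells; nearly all actives have a fitted effect of over 55% in size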
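Read-out is CellTiter-Glo luminescence after 10 minutes at room temperature, following 48 hours' compound treatment of HT-1080-NT cells (750 cells/well, RPMI, 5% FBS, 37 degrees C).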
An asterisk follows results filed as active; ? = inconclusive; . = not tested or not shown; [ ] = another dose, or the depositor's remark. Unless noted, the call rests on the fitted dose curve; in most records, active means well fitted curve in the direction sought with a large enough effect; inconclusive means small, poorly fitted or top-dose-only effect, or another doubt; inactive means no such curve, though single readings can be large; an effect the other way counts as inactive or inconclusive. Unless noted, on the % scale 0 is the no-effect control and ±100 the full control effect.

SMILES	ELG1 DNA repair	DT40 TDP1 CPT	TDP1 cell noCPT	HT1080 IDH1KD tx	IL1B secr inh	HT1080-NT tox
O=C(C1CC(=O)N(C2CCCC2)C1)N1CCN(c2ccc(F)cc2)CC1 (centres undefined)	.	-5%	-18%	6%	14	0%
COc1ccc(-c2coc3c(C(=O)Nc4cccc(C(C)=O)c4)cccc23)c(C)c1	.	18µM*	21µM*	?	8	-19%
O=[N+]([O-])c1ccc(-n2cnc3ccccc32)c([N+](=O)[O-])c1	23µM*	?	?	-1%	26	-4%
COc1ccc(CCNC(=O)c2ccc(Cn3c(=O)[nH]c4cc(OC)c(OC)cc4c3=O)cc2)cc1OC	.	-26%	-19%	.	.	.
Cc1ccc(C(=O)N2CCC(C(=O)c3ccc(Cl)cc3)CC2)cc1	-29%	?	12µM*	-11%	-11	?
O=C(/C=C/c1ccc(F)cc1)NC(=S)N1CCCCC1c1cccnc1 (centres undefined)	11%	-3%	-15%	8%	-2	?
CCOc1ccccc1C(=O)N(Cc1cc(OC)c(OC)c(OC)c1)C1CCS(=O)(=O)C1 (centres undefined)	.	-16%	0%	.	.	.
COc1ccc(NS(=O)(=O)c2cc3c(cc2C)N(C(C)=O)CCO3)cc1OC	13%	-25%	?	5%	16	14%
COc1ccc(NC2CCCN(C(=O)C3(C)CCCCC3)C2)cc1OC (centres undefined)	?	?	?	-23%	19	0%
CCS(=O)(=O)CCSC1OC(COC(C)=O)C(OC(C)=O)C(OC(C)=O)C1OC(C)=O (centres undefined)	-4%	-3%	-17%	28%	10	26%
CC(=O)Nc1c(C)nn(-c2ccccc2)c1N1CCC(C(=O)NCc2cccc(F)c2)CC1	.	-11%	-20%	.	.	.
COc1ccccc1OCC(=O)Nc1oc(-c2ccccc2)c(-c2ccccc2)c1C#N	-14%	-1%	-20%	0%[9.24 µM]	6	-29%
COc1ccc(NC(=O)N(C)C[C@H]2Oc3c(NC(=O)c4ccncc4)cccc3C(=O)N([C@H](C)CO)C[C@@H]2C)cc1	15%	0.023µM*	-1%	-4%	-7	24%
O=C(O)Cn1nnc(-c2ccc(OCc3cccc(C(F)(F)F)c3)cc2)n1	.	-3%	-2%	.	.	.
Cn1c(SCc2c(F)cccc2Cl)nc2c(c1=O)SCC2	-29%	-19%	?	-6%	-59*	-23%
CCS(=O)(=O)N1CCC(c2nc(-c3ccc(C(F)(F)F)cc3)no2)CC1	6.3µM*	8.9µM*	14µM*	-15%	-1	6%
O=C1c2ccccc2C(Nc2ccc3c(c2)OCO3)N1Cc1ccc2c(c1)OCO2 (centres undefined)	-1%	?	15µM*	-24%	-17	-27%
COc1ccc(N2CCN(C(=O)c3cnn(-c4ccc(OC)cc4)c3C3CCN(C(=O)OC(C)(C)C)CC3)CC2)cc1	.	18µM*	?	.	.	.
COc1cc(CNC(C)C23CC4CC(CC(C4)C2)C3)cc(OC)c1OC (centres undefined)	-14%	?	?	-9%	-20	-17%
CCOc1ccccc1C(=O)NC(C(=O)OCC(=O)Nc1nnc(-c2ccccc2)o1)C(C)C (centres undefined)	-18%	-8%	-20%	-5%	15	-8%
COc1ccccc1NC(=S)N(Cc1ccc(C)cc1)Cc1ccccn1	-27%	?	-22%	-1%	23	1%
C=CCN1C[C@H](C(=O)N(CCCN(C)C)C(=O)NCC)C[C@@H]2c3cccc4[nH]cc(c34)C[C@H]21	.	-7%	-18%	.	.	.
Cc1cc(S(=O)(=O)NC(C)c2nnc3ccccn23)ccc1Br (centres undefined)	0%	-3%	7%	3%	11	2%
O=C(COc1ccc(F)c(Cl)c1)Nc1ccc(N2CCOCC2)cc1	-16%	16µM*	?	-6%	-9	-4%
CCOc1cc(CNC(=O)CSc2n[nH]c(-c3ccccc3)n2)cc(OCC)c1OCC	.	21µM*	?	.	.	.
SMILES	ELG1 DNA repair	DT40 TDP1 CPT	TDP1 cell noCPT	HT1080 IDH1KD tx	IL1B secr inh	HT1080-NT tox
c1ccc2c(NCCN3CCOCC3)nc(-c3ccoc3)nc2c1	.	16%	-5%	.	.	.
CCC1=[N+](C)CCn2c(C)ccc21	0%	-7%	-25%	0%	17	0%
CCOc1cc(/C=N/NC(=O)COc2ccc(C)cc2)ccc1OC(=O)c1cccs1	1%	?	?	-9%	?	-9%
CC(=O)N(c1ccc2oc(=O)sc2c1)S(=O)(=O)c1ccccc1	-6%	?	10µM*	-18%	-19	-25%
CN(C)c1cc[n+](CC(=O)Nc2cc(C(F)(F)F)ccc2Cl)cc1	-8%	16µM*	8.2µM*	?	?	?
CC1(C(=O)Nc2ccc(Cl)c(Cl)c2)CCN1Cc1ccccc1OC(F)F (centres undefined)	.	16µM*	12µM*	2%	?	-2%
O=C(Nc1ccc2nc(SCC(=O)N3CCCc4ccccc43)sc2c1)c1ccccc1	.	21µM*	18µM*	.	.	.
Cc1ccc(N=Cc2c(C)[nH]n(-c3nc4ccccc4[nH]3)c2=O)cc1	27%	3.3µM*	4.1µM*	3.3µM*	8	2.9µM*
CCCCOc1ccc(C(=O)N/N=C/c2ccc(OCCN3CCCCC3)c(OC)c2)cc1	2%	21µM*	?	-25%	-80*	-25%
CC(=O)Nc1ccc(S(=O)(=O)NCCc2csc(C)n2)cc1	8%	1%	-17%	0%	-5	-8%
CC(=O)OC1CC[C@@]2(C)C(CCC3C2CC(=O)[C@@]2(C)C3CC3CC(C)=CC(=O)C32)C1 (some centres undefined)	-8%	18µM*	15µM*	0%	-7	0%
CC(C)(C)n1nnnc1C(c1cc2ccccc2o1)N(CCC#N)Cc1ccccc1 (centres undefined)	.	?	?	3%	25	-3%
COc1ccc(C)cc1NC(=O)C1CCN(S(=O)(=O)c2c(C)noc2/C=C/c2ccco2)CC1	.	-15%	-28%	.	.	.
O=C(Nc1ccc(Cl)c(Cl)c1)c1ccc(Cl)c(Cl)c1	?	?	5.8µM*	6%	-6	-1%
O=C(Cc1ccc([N+](=O)[O-])cc1)N1N=C(c2ccncc2)CC1(O)C(F)(F)F (centres undefined)	0%	21µM*	?	8%	9	5%
Cc1cc(NC(=O)CSc2nc(C(C)(C)C)nc3ccccc23)no1	2%	?	?	1%	0	0%
